The text below walks through data of PubChem BioAssay AID1063 (University of Pittsburgh Molecular Library Screening Center, 2008).

Out of some 200,000 compounds screened, about 18,000 (9%) were called active. This is one part of a sample in which actives are shown more often than they occur. No stated cut-off is given here; in the data, active means inhibition above about 50%; inactive means the rest.

The nature of the experiment: Leishmania major promastigote growth inhibition, primary screen (AID 1063).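 Further: promastigotes grown with compound for 44 hours at 28 °C.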 The settings on record: Leishmania major promastigotes, resazurin fluorescence viability; at 10 µM; stronger effect = higher value. (In general: The colour change of resazurin is a common sign of viable cells or microbes.)
The term inhibition denotes the drop in the measured response relative to a control, in per cent. For the molecule `O=C(COc1cccc2ccccc12)Nc1cc(S(=O)(=O)N2CCOCC2)ccc1N1CCOCC1`, the inhibition was 61.2% (active). For the molecule `COc1ccc(-c2cc(-c3ccc(N)cc3)nc(N)c2C#N)cc1OC`, the inhibition was -6.13% (inactive).

For the molecule `Fc1cccc(Cc2noc(CN3CCN(c4cnccn4)CC3)n2)c1`, the inhibition was -3.37% (inactive). Take `CC(=O)c1cc(C#N)c(SCC(=O)Nc2nccs2)nc1C`: the inhibition is 1.83% (inactive). For `O=C(Oc1cccc(O)c1)C1CCCCC1`, the inhibition is -0.1% (inactive).

On to `CC(C)CC(=O)NC(=S)Nc1ccc(F)cc1F`, for which the inhibition is -0.93% (inactive).

With `O=C(Nc1ccccc1)O/N=C1\CCCCC1c1ccc([N+](=O)[O-])cc1[N+](=O)[O-]` (stereo not given), the inhibition is 99.6% (active).

For the molecule `Cc1cccc(/C=N/NC(=O)CNc2cccc3ccccc23)n1`, the inhibition was 1.6% (inactive). In the case of `O=C(NCc1ccc(Cl)c(Cl)c1)c1cccnc1`, the inhibition is -2.18% (inactive).

Regarding `CCO[C@H]1OC(C(=O)N2CCN(Cc3ccccc3)CC2)=C[C@@H](c2cn(C(C)=O)c3ccccc23)[C@@H]1CCCO`, the inhibition was 71.4% (active). For `COC(=O)c1ccc(NC(=O)c2ccco2)cc1`, the inhibition is -5.73% (inactive). Regarding `Cc1cc(NC(=O)/C=C/C(=O)N(CC(=O)NC2CCCC2)c2ccc(F)cc2)no1`, the inhibition was 5.25% (inactive). Then `CC(C)N(C(=O)Cn1cc(SCC(=O)N2CCCC2)c2ccccc21)C(C)C`, with -0.03% (inactive); and `CC(C)(O)C#Cc1ncc(C(F)(F)F)cc1Cl`, with -3.82% (inactive). As to `CCC(C)(C)c1ccc(OCC(=O)N(C)C)c(C(C)(C)CC)c1`, the inhibition was 18.1% (inactive).

Regarding `Cc1ccc(-c2cc(C(F)(F)F)n3ncc(C(=O)N4CCCCC4c4cccnc4)c3n2)cc1` (stereo not given), the inhibition was 89.6% (active). Regarding `CCC(C)NC(=O)c1ccc(N2CCC3(CC2)OCCO3)c([N+](=O)[O-])c1` (stereo not given), the inhibition was -0.6% (inactive). Then `Cc1cccc(C)c1OCC(O)CN1CCCCC1` (stereo not given), with -0.13% (inactive); and `O=C(NCCCN1CCOCC1)c1ccccc1NS(=O)(=O)c1ccc(Br)cc1`, with -7.24% (inactive); and `CC(CN1CCOCC1)c1ccccc1` (stereo not given), with 5.49% (inactive).

For the molecule `O=C(CSc1cccc2cccnc12)N/N=C/c1cccnc1`, the inhibition was 101% (active). As to `c1ccc(-c2cc(-c3nnc4sc(-c5ccccn5)nn34)[nH]n2)cc1`, the inhibition was 84.6% (active). Take `Cc1ccc(-c2csc(SCC(=O)Nc3cc(C)on3)n2)cc1`: the inhibition was -6.88% (inactive). Turning to `Cc1cc(C(=O)OCC(=O)N2c3ccccc3NC(=O)C2(C)C)c(C)n1-c1ccccc1`, the inhibition was 21.6% (inactive). In the case of `COc1ccc(/C=C/C(=O)c2cc(Br)ccc(=O)c2O)cc1`, the inhibition is -3.91% (inactive). Turning to `O=S1(=O)CCN(Cc2ccccc2Cl)CC1`, the inhibition was -4.67% (inactive).

As to `O=C(CCn1ccc([N+](=O)[O-])n1)Nc1nccs1`, the inhibition was 11.6% (inactive). For the molecule `O=C(COc1ccccc1F)NC1CC1`, the inhibition is -1.88% (inactive). In the case of `CN(CCc1cnn(C)c1)Cc1cn(C)nc1-c1ccccc1F`, the inhibition is -3.32% (inactive). As for `COc1cc(/C=N/O)ccc1OCc1ccc([N+](=O)[O-])cc1`, the inhibition is 51.5% (active). As for `CCOc1cc(NC(=S)NCCCOC)c(OCC)cc1NC(=O)c1ccco1`, the inhibition is 36.4% (inactive). Then `CCN(CC)S(=O)(=O)c1cccc(-c2n[nH]c(=S)n2/N=C/c2ccc(C(=O)OC)cc2)c1`, with 27.8% (inactive). On to `Cc1cccc(NC(=O)c2nnn(-c3cccc(C(F)(F)F)c3)c2N)c1`, for which the inhibition is 3.89% (inactive). With `O=C(N/N=C/c1cc([N+](=O)[O-])ccc1O)/C(=C\c1cccs1)NC(=O)c1ccccc1` the figure was 85.6% (active); with `Cc1nn(-c2ccccc2)c(C)c1/C=N/NC(=O)CSc1nc2ccccc2c(=O)n1-c1ccccc1`, 14.7% (inactive). Regarding `CCOC(=O)CNC(=O)CSc1ccc2nnc(-c3cccnc3)n2n1`, the inhibition was 4.24% (inactive). Then `Cc1c(-c2ccccc2)n[nH]c1C(=O)N=Nc1c(O)[nH]c2ccccc12`, with 4.35% (inactive). With `CCCn1c(SCC(=O)Nc2cccc(C(=O)OCC)c2)nnc1-c1ccoc1C`, the inhibition was 23.8% (inactive). With `CC(=O)c1c(C)[nH]c(C(=O)OCC(=O)NCCC(C)C)c1C` the figure was 3.75% (inactive); with `COc1cccc(NC(=S)N(Cc2ccc(C)cc2)Cc2ccccn2)c1`, 94.4% (active); with `CCN(CC)Cc1nc2sc(C)c(C)c2c(=O)[nH]1`, -6.68% (inactive). For the molecule `CCCCC(C(=O)OCC(=O)c1ccc(OC)cc1)N1C(=O)c2ccccc2C1=O` (stereo not given), the inhibition was -3.44% (inactive). In the case of `CCOc1ccc(NC(=S)N2CCCCCC2)cc1`, the inhibition is 3.65% (inactive).

Take `CCNC(=S)NNC(=O)C1CCN(Cc2ccccc2)CC1`: the inhibition is -3.47% (inactive). Consider `OCCN(Cc1ccccc1)Cc1ccc(Cl)cc1`, for which the inhibition was 78.8% (active).

Take `COc1cc(S(=O)(=O)N(Cc2cccs2)C2CC2)ccc1-n1cnnn1`: the inhibition is 99.8% (active). With `CCOC(=O)CSc1ccccn1` the figure was -7.49% (inactive); with `Cc1ccccc1NC(=O)c1nn(-c2ccc(F)c(F)c2)ccc1=O`, -0.26% (inactive); with `CC(C)(C)C(=O)NCCCNc1ccc([N+](=O)[O-])cc1`, -6.51% (inactive).

Turning to `CN(C)/C=C/C(=O)c1cnc2sccn2c1=O`, the inhibition was -6.23% (inactive). As for `Cc1cccc(-n2c(C)cc(/C=N\NC(=O)c3cccs3)c2C)c1`, the inhibition is 17.2% (inactive). For `O=c1c2sccc2nc(SCc2cc(=O)n3ccccc3n2)n1-c1ccc(Br)cc1`, the inhibition is 12.1% (inactive). In the case of `Cc1cc2cc(CNC(=O)c3cccs3)ccc2[nH]1`, the inhibition is -4.21% (inactive). As to `COc1ccc([N+](=O)[O-])cc1NC(=O)CCc1ccccc1`, the inhibition is -3.05% (inactive). As to `CC(C)n1c(O)c(N=Nc2ccccn2)c2ccccc21`, the inhibition is 56.6% (active).

`Cc1ccc(C(=O)OC2CCCN(C)C2)cc1` (stereo not given): the inhibition was -6.05% (inactive). For `COc1ccc(CCNC(=O)COC(=O)/C=C/c2cccs2)cc1OC`, the inhibition was 4.8% (inactive). Take `COc1cc(NC(=O)c2cccs2)ccc1NC(=O)c1ccccc1Cl`: the inhibition was 0.19% (inactive). As to `CCC1=C/C(=C\c2ccc3c(c2)OCO3)C(=O)S1`, the inhibition was 78.2% (active). `COC(=O)c1ccccc1NC(=O)c1ccccc1NS(C)(=O)=O`: the inhibition was -0.37% (inactive).
